# Measured values taken from article PMC12136788.
# Residue numbers refer to the chain shown, from its start. In all, about 24,000 sequences were measured (“enrichment r”: median about 0.99, highest 2% from about 3.7 on). Many of the other results were omitted from the sample, so the highest values are more common in it than they were.
# T1: UNK ZnF1-3 (human, UniProt Q9C0B0 31-174)
# T1 sequence: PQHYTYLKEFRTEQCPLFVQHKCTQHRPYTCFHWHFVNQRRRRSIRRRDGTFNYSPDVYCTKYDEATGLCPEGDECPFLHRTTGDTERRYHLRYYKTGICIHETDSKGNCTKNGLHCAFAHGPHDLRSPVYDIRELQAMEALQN
# B1: chr14:89307221:89307222:+_ENSG00000165533_ENST00000346301|hu_mus|hu_hu_hu_mus_False|18_78 (ssRNA)
# RNA: GGGAGUUCUACAGUCCGACGAUCUCCUGUUUGGUUAGUGCCAGGGAGCUUCAAAGACGUUCCAGGGCGUGGGACCUGAGCAAUAGCAUUUUCAUCCAGGAUCAUUUCAGCAAUUCCUUCCUGAUCUACAUCAAUUUCAUCUAUCAACAGAGGAUUGAGCAUCA
# B2: chr7:7679991:7679992:-_ENSG00000106399_ENST00000396682|hu_hu|hu_hu_hu_mus_False|68_88 (ssRNA)
# RNA: GGGAGUUCUACAGUCCGACGAUCUGGGAUGAAUCUUUUCCAGCUUCCCUACGAAGCACACGGGCCGGUCGAUGAAUUGUGGUAACAUGCUGGCGUUGACGCGCGCUUUGGGGAGCUGCAUUAUGUCCUCCAUGAUUCUGCCGCCAACAGAGGAUUGAGCAUCA
# B3: 96788939_96789059_3507_CDS_ENSG00000066739_ENST00000359933|human|control|control (ssRNA)
# RNA: GGGAGUUCUACAGUCCGACGAUCACAAACAUCUUUCAAGGAAUGAGCACCUCCUUCCUCUUCCUCCUGGUAGUGACCAUCAUUCUCCUCUUCUUCUUCAGCUGCAAUUCUCUCCAAAAUGGAAUGCAUGGCUGGUGGAUUUAUCAACAGAGGAUUGAGCAUCA
# B4: chr9:74900086:74900087:+_ENSMUSG00000007656_ENSMUST00000169492|mus_mus|motif|central (ssRNA)
# RNA: GGGAGUUCUACAGUCCGACGAUCUUGUCCCAAGUGAGGAUACCUUGCCUUUAACUUUGCUUCUUCAGCUUUCUCUGGACGGGUUACUUUAUCUUCCAUUUCCUUUUGCUCCUCCGCAGACGCUGCCUCGGGGACUUCCGCGGACAACAGAGGAUUGAGCAUCA
# B5: chr3:139236485:139236486:-_ENSG00000114115_ENST00000232219|hu_mus|FALSE|FALSE (ssRNA)
# RNA: GGGAGUUCUACAGUCCGACGAUCCUGAAGACCAAGGUUAUCUCCUCGGGCUGUUCGGGCUGCUCAGUGUACUUUCUUAAACACUUGCUUGCAGAUCACACCCUCAGCUCUCAUUUCCAGGUGAAGUUCAUCACCCUCGAUCCACAACAGAGGAUUGAGCAUCA
# B6: 133975656_133975776_5164_3pUTR_ENSG00000205060_ENST00000378509|human|control|control (ssRNA)
# RNA: GGGAGUUCUACAGUCCGACGAUCCAUUUCUCUGUCCGUUUAGGUCAAUGCCAACUGGUCCACCAGUGAACAUGUCCACCGGCCCUGAGCUAACUCAUUGGUUUAUUAUUCCUGACCUAAGGUGUUUUACUUCCCCUCUCCAUACAACAGAGGAUUGAGCAUCA
# B7: chr1:39494447:39494448:+_ENSG00000168653_ENST00000372967|hu_mus|hu_hu_hu_mus_False|18_98 (ssRNA)
# RNA: GGGAGUUCUACAGUCCGACGAUCGCACCGAGCGGCGAUCUUGUAGGGCUGUUCUGCGCUUAGGAACAUAAAGUGCCGGUCCAGGCUGAUGCCCAGCUUUUUCUGUAUGUCAAGGAAAGGCAUGGCCCUGCAGUGCCCUUGUCACAACAGAGGAUUGAGCAUCA
# B8: chr20:43533646:43533647:+_ENSG00000166913_ENST00000353703|hu_hu|motif|central (ssRNA)
# RNA: GGGAGUUCUACAGUCCGACGAUCGAAAUUUAGUGCCAGACCAAGACGAAUUGGGUGUGUAGGCUGCAUUUCUUUCUUACGGAUUUCAAAUGCUUCCUGGUAAGCCUGCUGGGAGUUCGACACAGUGGUUUGUUUGUUGUCUCCCAACAGAGGAUUGAGCAUCA
# B9: chr11:77340908:77340909:-_ENSG00000074201_ENST00000525064|hu_hu|hu_hu_hu_mus_True|8_8 (ssRNA)
# RNA: GGGAGUUCUACAGUCCGACGAUCGUUUGGAUCCCUGGACACCGCAUGUAAACUAAUGGUGGGGUAUUCCAGUGAGAAUCCUAAUCCCGAACCAUCUAACCAGGACAGGCGGCUCUCCGCGAUGUAAAGGGUACCAGUGCCGAGCAACAGAGGAUUGAGCAUCA
# B10: 135097835_135097955_579_3pUTR_ENSMUSG00000040731_ENSMUST00000036125|mouse|control|control (ssRNA)
# RNA: GGGAGUUCUACAGUCCGACGAUCAAGUCCAUGUUGGAGCCACGCAGAGGAGGGCCAUCUCGAAAGCGACUCCCCAUUGGAGGGCCUGCUCGCCGGUCCCCAGGGCGACUGCCCCCCCUACCCCCUAAGAAGUCAUCCCUGUAGCAACAGAGGAUUGAGCAUCA
# B11: 36138064_36138184_3590_3pUTR_ENSG00000100320_ENST00000405409|human|control|control (ssRNA)
# RNA: GGGAGUUCUACAGUCCGACGAUCAAAGCAAAAGCAAAAUCCUCCCUGCCCCCAUUCCCUAGAACUGUGAAAGCCCGCAUCCCAUUCCCCGCUCCUCUAACUAAAAUAUUUAUAUACAUACAACAAAAAUUGUCUUAACAGCAACAACAGAGGAUUGAGCAUCA
# B12: chr12:493273:493274:-_ENSG00000073614_ENST00000399788|hu_mus|hu_hu_hu_mus_False|48_58 (ssRNA)
# RNA: GGGAGUUCUACAGUCCGACGAUCUUUUCUCUCCACCACAGGGAUCUUCAAUGUAGAUCCUUGAAGUUCCCAAAAUUUUGCUAGUUGAUCCAAGAAAUCCAAUCUUACUCUAGUCAUUGCCUCAAGUUCAUUCAGGCGCUGGACCAACAGAGGAUUGAGCAUCA
# B13: 54572216_54573035_2393_CDS_ENSG00000067248_ENST00000251636|human|control|control (ssRNA)
# RNA: GGGAGUUCUACAGUCCGACGAUCAUCUUCAAGAUGAAAAACCUCAACAGGAUAACUUCUUCCUGAAAUUCUGAGAAUGGGGCAGUGUGUGAAAUAUGUAGAAAAUUUUUCGCUGUCCACAGUGGCACUCAUUAGAAUCAAGUGCAACAGAGGAUUGAGCAUCA
# B14: chr18:9954606:9954607:+_ENSG00000101558_ENST00000400000|hu_hu|FALSE|FALSE (ssRNA)
# RNA: GGGAGUUCUACAGUCCGACGAUCACCAUUUCCCCAAGGAAUACCUCUUGGCAUUUCCUGAAUGAGUGGGAUUAGCAAUCUAAAUAAAUCAUAUUUCAAGAGGUAACAGCAACAGAUAAAAUUUAAAGGGAUUAUUAAAAUAACCAACAGAGGAUUGAGCAUCA
# B15: chr19:16212804:16212805:+_ENSG00000167460_ENST00000300933|hu_mus|hu_hu_hu_mus_False|48_58 (ssRNA)
# RNA: GGGAGUUCUACAGUCCGACGAUCAACAAUUCUGGAGUGAAGGAAAGAUGUAACAUGGAACAGCAUUAAAGCUCAGUAUUACUAUAUGUGGGUAAUUAUGAUCACCCCAGCAUUCUCGCUUGGAAUGCUUAAAGACAAUCUGUUCAACAGAGGAUUGAGCAUCA
# B16: chr3:75345182:75345183:-_ENSMUSG00000027835_ENSMUST00000161137|mus_hu|FALSE|FALSE (ssRNA)
# RNA: GGGAGUUCUACAGUCCGACGAUCAUGUGGUCUCAGCUUCAUUCUUCAUCUCUUCCAUUGUCAUCCUCAUUCAAAAGCCAACUACAGUUGAAAAAGCAGUGCUAAAAUGCAGAGGAAUCUUCAUUCACUGCAAUAUUUCUUCUCCAACAGAGGAUUGAGCAUCA
# B17: chr18:9954606:9954607:+_ENSG00000101558_ENST00000400000|hu_mus|FALSE|FALSE (ssRNA)
# RNA: B14 RNA with A24C, C26A, A27U, U30C, A36C, G37A, U41A, G129A
# B18: chr19:16212804:16212805:+_ENSG00000167460_ENST00000300933|hu_mus|hu_hu_hu_mus_False|8_78 (ssRNA)
# RNA: GGGAGUUCUACAGUCCGACGAUCAACAAUUCUGGAGUGAAGGAAAGAUGUAACAUGCAAUUAAUUAAAAGCUCAGUCAGAAGGCACAUGGGCAACAAUGAUCACCCCAGCAUUCUCGCUUGGAAUGUGCUUGAGAAAUCUGUUCAACAGAGGAUUGAGCAUCA
# B19: 104554200_104554320_324_3pUTR_ENSMUSG00000032621_ENSMUST00000074616|mouse|control|control (ssRNA)
# RNA: GGGAGUUCUACAGUCCGACGAUCAUCAGAUCCAUACAAAGAAACAAAUAAGAAGAACAUAAGGCUUUCCUUUUAUCCUGCUCUAUUAGGAAAAAUAAAAGUGAGCAAAACUUCAAAGACUAACAAUCUCAUUAAUGGAACAUUCAACAGAGGAUUGAGCAUCA
# B20: chr3:57569730:57569731:-_ENSG00000168374_ENST00000303436|hu_mus|FALSE|FALSE (ssRNA)
# RNA: GGGAGUUCUACAGUCCGACGAUCAUAUUCUACUGUUUCCACAUUAAAACCAAUGGUAGGAAUGGUGGUGACUAUUUCCCCUAAUUUCAGUUUAUACAGAAUUGUCGUCUUGCCAGCAGCAUCCAAUCCAACCAUCAAAAUGCGCAACAGAGGAUUGAGCAUCA
# B21: chr2:73656703:73656704:-_ENSMUSG00000027104_ENSMUST00000100009|mus_hu|FALSE|FALSE (ssRNA)
# RNA: GGGAGUUCUACAGUCCGACGAUCAAGAAAUGGAAGUGGGAAGAAAGAUUCAGUAACACCCCCAUUUAUUAAAACACCAGCAAAUUAAAAGUGAAAUAAAUCACAAUGAAUUAUAAUACAAUUUACACAUUGAGCACAGAAAAACAACAGAGGAUUGAGCAUCA
# B22: chr9:42776432:42776433:-_ENSMUSG00000059495_ENSMUST00000165665|mus_hu|FALSE|FALSE (ssRNA)
# RNA: GGGAGUUCUACAGUCCGACGAUCUAACAAAUUUAUAGUCAAGAAAAUAAAAUUUGCUUUCCUCUCCCACCCAAAUCCCAACCCUCAAUAGAAAAGACGACAAUGGAAGAAAACACACCCAUUUUCAAGUGCCUGCUAUUUAGUCAACAGAGGAUUGAGCAUCA
# Molecular target: T1, UNK ZnF1-3
# Assay: nsRBNS (natural sequence RNA bind-n-seq); RBNS binding buffer (assumed for nsRBNS): 25 mM Tris pH 7.5, 150 mM KCl, 3 mM MgCl2, 0.01% Triton X-100, 500 ug/ml BSA, 20 U/ml SUPERase-In, 4 C; UNK is unkempt and MSI1 is Musashi-1; names of the RNAs are library labels; protein concentration not given here; high values mean tight binding
row,Binder,binding signal [enrichment R]
1,B1,0.843
2,B2,0.498
3,B3,1
4,B4,0.353
5,B5,0.756
6,B6,0.604
7,B7,0.479
8,B8,0.731
9,B9,1.2
10,B10,0.982
11,B11,3.79
12,B12,0.927
13,B13,1.16
14,B14,3.36
15,B15,0.913
16,B16,1.23
17,B17,4.49
18,B18,1.42
19,B19,0.765
20,B20,0.905
21,B21,4.55
22,B22,4.14
